# Laboratory results taken from PubChem BioAssay (EPA / NIEHS).
# “And” between values parts separate entries of the source, which are not always exact repeats. Equal values may be shown once. Records with an inconclusive call do not appear. The source made the active and inactive calls. Rule for the calls: active = hit-call score of the fitted dose curve at least 0.9, where 1 is the maximum; inconclusive = response in the unintended direction; inactive = score below 0.9.
# Molecular target: Cellular tumor antigen p53 (Homo sapiens) (UniProt P04637)
# Experiment: TOX21_p53_BLA_p4_ratio: Tox21 HCT-116 p53 Agonism Beta-lactamase Assay, Ratio, Phase 4 (AID 2283601)
# Procedure, shortened: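 Signal is the blue/green (460nm/530nm) ratio of cleaved versus uncleaved CCF4-AM substrate, read after 2 h substrate loading. Cells were HCT116 carrying the p53-responsive beta-lactamase reporter, dosed 16 h at 37C, 5% CO2; CellTiter-Glo measured in parallel.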
# Sequence of Cellular tumor antigen p53 (Homo sapiens) (P04637 whole entry, looked up): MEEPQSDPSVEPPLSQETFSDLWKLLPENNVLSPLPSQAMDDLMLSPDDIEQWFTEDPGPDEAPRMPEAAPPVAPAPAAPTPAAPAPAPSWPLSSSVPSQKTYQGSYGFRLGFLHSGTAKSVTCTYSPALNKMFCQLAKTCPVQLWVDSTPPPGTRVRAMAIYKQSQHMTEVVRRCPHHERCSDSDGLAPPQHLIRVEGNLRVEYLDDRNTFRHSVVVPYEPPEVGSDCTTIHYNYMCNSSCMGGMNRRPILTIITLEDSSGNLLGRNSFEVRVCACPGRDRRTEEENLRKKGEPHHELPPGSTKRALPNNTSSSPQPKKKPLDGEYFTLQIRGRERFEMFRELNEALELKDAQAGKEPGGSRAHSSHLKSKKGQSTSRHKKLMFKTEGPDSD
SMILES,outcome,AC50
CC(C)(Oc1ccc(C2CC2(Cl)Cl)cc1)C(=O)O (stereo not drawn),inactive,
CC(=O)c1ccc[nH]1,inactive,
CCC(C)(C)C1CCCCC1OC(C)=O (stereo not drawn),inactive,
CC(C)c1ccc(C#N)cc1,inactive,
CCOC(=O)N1CCC(=C2c3ccc(Cl)cc3CCc3cccnc32)CC1,inactive,
COC(=O)c1cc(Cl)ccc1[N+](=O)[O-],inactive,
NC(=O)OCC(COC(N)=O)c1ccccc1,inactive,
N#[N+]c1ccc2c(S(=O)(=O)[O-])cccc2c1O,inactive,
CCN(CC#N)c1cccc(C)c1,inactive,
C=CC(=O)OCCC(=O)O,inactive,
COCC(C)N (stereo not drawn),inactive,
[Cl][In]([Cl])[Cl],inactive,
CCC(C)OC(=O)c1ccc(O)cc1 (stereo not drawn),inactive,
C/C=C\C/C=C/CCCCCCCCOC(C)=O,inactive,
N[C@H]1C(O)O[C@H](CO)[C@H](O)[C@@H]1O (stereo partly drawn),inactive,
CC(C)(c1cc(Br)c(OCCO)c(Br)c1)c1cc(Br)c(OCCO)c(Br)c1,,50.1 µM (active)
N#CCc1ccc(Cl)cc1Cl,inactive,
O=C1c2ccccc2C(=O)C1c1nc2ccccc2c(Br)c1O,inactive,
COC(=O)C1=C(C)NC(C)=C(C(=O)OCC(C)C)C1c1ccccc1[N+](=O)[O-] (stereo not drawn),,33.2 µM (active) and 18.9 µM (active)

SMILES,outcome,AC50
CC(C)(C)C(=O)C=Cc1ccc(Cl)cc1,inactive,
c1ccc(-c2ccccn2)nc1,inactive,
NCCCN1CCN(CCCN)CC1,inactive,
Cc1cc(O)c(Cl)c(C)c1Cl,,74.9 µM (active)
CC(=O)[C@@]1(O)CC[C@H]2[C@@H]3C[C@H](C)C4=CC(=O)C=C[C@]4(C)[C@@]3(F)[C@@H](O)C[C@@]21C,inactive,
Cc1cccc(N(C)C(=S)Oc2ccc3ccccc3c2)c1,inactive,
COc1c2ccoc2cc2oc(=O)ccc12,inactive,
O=C1c2cccc(O)c2C(=O)c2c(O)cc(CO)cc21,inactive,
CC(=O)OCC(=O)[C@@]12N=C(C)O[C@@H]1C[C@H]1[C@@H]3CCC4=CC(=O)C=C[C@]4(C)[C@H]3[C@@H](O)C[C@@]12C,inactive,
c1ccc(CCCc2ccncc2)cc1,inactive,
C=C[Si](OC(C)=O)(OC(C)=O)OC(C)=O,inactive,
O=C1CCCCCN1SSN1CCCCCC1=O,inactive,
CCC(Cc1ccccc1)(C(=O)c1ccc(N2CCOCC2)cc1)N(C)C (stereo not drawn),inactive,
COc1ccc(C(Cl)=C(c2ccc(OC)cc2)c2ccc(OC)cc2)cc1,inactive,
Cc1ccccc1C,inactive,
CCCOCCOCCOCCO,inactive,
O=C(Nc1cccc(C(F)(F)F)c1)c1cc(Br)cc(Br)c1O,,3.52 µM (active) and 8.65 µM (active)
CC(=O)Oc1ccc(C)cc1,inactive,
CC/C=C\CCOC(=O)CCCCC,inactive,
